Screening data as filed in PubChem BioAssay.
DT40 TDP1 no CPT: qHTS for Inhibitors of human tyrosyl-DNA phosphodiesterase 1 (TDP1): qHTS in cells in absence of CPT; DT40 Tdp1-/- hTDP1 cells, no CPT, ATP luminescence, 48 h; actives 15% (n = 420,000); AID 686978, 2013; Potency, µM (titrated, usually from 46.2 µM), for inactives: top-dose activity change, negative = growth inhibition, hits mostly inhibitors; further: potency means the concentration at half of the fitted maximal effect; nearly all actives have a fitted effect of over 55% in size
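Growth kinetics read by CellTiter-Glo luminescence after ≥48 hr at 37 °C. Cells: DT40 Tdp1-/- stably carrying human TDP1, 400 per well, compound exposure in the absence of CPT (DMSO vehicle).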
TDP1 cell CPT: qHTS for Inhibitors of human tyrosyl-DNA phosphodiesterase 1 (TDP1): qHTS in cells in presence of CPT; chicken DT40 Tdp1-/-;hTDP1 cells + 20 nM CPT, ATP luminescence, 48 h; Potency, µM (doses to about 46.2 µM), for the others: at the highest dose activity change, negative = growth inhibition, actives largely listed as inhibitors; actives 12% (n = 420,000); further: potency means the concentration at half of the fitted maximal effect; nearly all actives have a fitted effect of over 55% in size
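Chicken DT40 Tdp1-/- cells complemented with human TDP1, 400 cells/well, exposed to compounds plus 20 nM camptothecin for at least 48 h at 37 C; viability read as ATP content by CellTiter-Glo luminescence.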
IL1B secr inh: qHTS for Inhibitors of Inflammasome Signaling: IL-1-beta AlphaLISA Primary Screen. THP-1 LPS/ATP IL-1B secretion, AlphaLISA, 16 h; hits give low values. activity change, % at 57.5 µM. actives 4.7% (n = 360,000). AID 743279, 2014; in the data active means activity change below about -50%; inconclusive means mostly about -30% to -49%
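THP-1 cells pretreated 1 hr with compounds (up to 57.5 uM final), then stimulated with LPS (250 ng/mL final) plus ATP (1.25 mM final); secreted IL-1B measured by AlphaLISA after 16 hr, decreased signal indicating inhibition.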
HT1080 IDH1KD tx: qHTS for induction of synthetic lethality in tumor cells producing 2HG: qHTS for the HT-1080-IDH1KD cell line | HT-1080 IDH1 knockdown viability, ATP luminescence, 48 h | Potency, µM (top dose mostly 46.1 µM), for the others: at the highest dose activity, negative = toxicity, hits mostly cytotoxic | actives 2% (n = 360,000);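 further: potency means the concentration at half of the fitted maximal effect; 0% = DMSO wells and -100% = cell-free medium wells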
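Using the IDH1-knockdown HT-1080 line run in the same batch and compound series as the NT line, viability after 48 h at 37 °C was determined by CellTiter-Glo luminescence and expressed as % activity.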
HT1080-NT tox: qHTS for induction of synthetic lethality in tumor cells producing 2HG: qHTS for the HT-1080-NT fibrosarcoma cell line; actives 1.6% (n = 360,000); HT-1080-NT fibrosarcoma viability, CellTiter-Glo ATP luminescence, 48 h; Potency, µM (titrated, usually from 46.1 µM), for the others: at the highest dose activity, negative = less viability, most hits filed as cytotoxic; AID 686970, 2013;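 further: NT is the 2HG producing partner of a matched IDH1 knockdown line; potency means the concentration at half of the fitted maximal effect; 0% = DMSO-treated cells and -100% = media-only wells without cells; nearly all actives have a fitted effect of over 55% in size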
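Compounds were tested in concentration-response format on HT-1080-NT cells for 48 hours at 37 degrees C. Cell viability came from CellTiter-Glo luminescence; curves were classified by r2, response magnitude and activity.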
ALOX12 inh: Primary qHTS assay for inhibitors of human arachidonate 12S-lipoxygenase (ALOX12): Round 2; Potency, µM (titrated, usually from 108 µM), for the others: at the top dose activity change, negative = inhibition, hits mostly inhibitors; purified 12hLO, xylenol orange hydroperoxide absorbance; Polyunsaturated fatty acid lipoxygenase ALOX12 (Homo sapiens), P18054; AID 1671190, 2021; actives 1.1% (n = 580,000); further: potency means the concentration at half of the fitted maximal effect
Target sequence (P18054 whole entry, looked up): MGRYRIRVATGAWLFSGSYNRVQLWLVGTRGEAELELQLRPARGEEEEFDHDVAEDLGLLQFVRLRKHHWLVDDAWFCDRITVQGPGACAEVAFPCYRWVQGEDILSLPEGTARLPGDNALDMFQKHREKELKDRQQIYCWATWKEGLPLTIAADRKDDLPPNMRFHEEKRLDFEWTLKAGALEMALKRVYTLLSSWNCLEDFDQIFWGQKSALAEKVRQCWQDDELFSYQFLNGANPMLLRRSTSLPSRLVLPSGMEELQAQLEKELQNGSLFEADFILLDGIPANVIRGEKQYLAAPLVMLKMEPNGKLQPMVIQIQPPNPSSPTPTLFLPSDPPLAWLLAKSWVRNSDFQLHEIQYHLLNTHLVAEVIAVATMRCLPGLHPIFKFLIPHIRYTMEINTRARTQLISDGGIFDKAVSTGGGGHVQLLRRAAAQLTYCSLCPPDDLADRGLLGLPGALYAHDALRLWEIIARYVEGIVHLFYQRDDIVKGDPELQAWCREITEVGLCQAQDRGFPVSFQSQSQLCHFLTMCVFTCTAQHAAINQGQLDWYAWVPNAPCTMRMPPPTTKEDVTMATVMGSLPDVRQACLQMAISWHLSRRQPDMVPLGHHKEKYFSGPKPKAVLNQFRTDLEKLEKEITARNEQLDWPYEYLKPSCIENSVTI
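Purified human 12hLO at 150 nM in 25 mM Hepes, 0.01% Triton X-100, pH 7.0, preincubated 15 min at room temperature with compound. Reaction started with 40 uM arachidonic acid, 30 min at room temperature. Hydroperoxide measured by Fe-xylenol orange, 573/405 nm absorbance ratio.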
* marks the source's active call; other numbers are inactive results; ? = inconclusive; nt = no result shown; [ ] = remark or other dose. The full list was thinned out, with hits kept by preference. Unless noted, the call rests on the fitted dose curve; in most records, active means well fitted curve in the direction sought with a large enough effect; inconclusive means small, poorly fitted or top-dose-only effect, or another doubt; inactive means no such curve, though single readings can be large; an effect the other way counts as inactive or inconclusive. Unless noted, on the % scale 0 is the no-effect control and ±100 the full control effect.

SMILES	DT40 TDP1 no CPT	TDP1 cell CPT	IL1B secr inh	HT1080 IDH1KD tx	HT1080-NT tox	ALOX12 inh
Cc1ccc(-c2cn3c(n2)CO[C@@H](CNCc2ccccc2Cl)C3)cc1	nt	nt	nt	nt	nt	15%[176 µM]
Cc1c(C(=O)NCc2cccnc2)sc2nc(-c3ccccc3)cn12	16µM*	-10%	5	nt	nt	4%
O=C(CCCCCNC(=O)c1ccccc1)N/N=C/c1ccc(O)cc1O	-30%	-19%	90	-22%	-25%	0%
Cc1ccc(S(=O)(=O)N2C[C@H]3[C@H]4C(=O)N(C5CCCCC5)C(=O)[C@H]4CC(=O)[C@H]3[C@@H]2c2cccc3ccccc23)cc1	-9%	-7%	-14	7%	?	?
CN(CCOc1ccc(F)cc1)C(=O)c1cnc2ccccc2n1	nt	nt	nt	nt	nt	3%
CC1(C)CC(=O)C2=C(C1)NC(Nc1nc3ccccc3o1)=NC2c1ccccn1 (stereo unspecified)	0.82µM*	0.73µM*	0	-13%	-25%	15%
Cc1ccc(S[C@@H](CCN2CC[C@H](C)CCC2=O)c2ccccc2)cc1	16µM*	?	?	-1%	-8%	?
CCOc1ccccc1C(=O)N(C)C1CCc2nn(CC3CC3)c(=O)n2CC1 (stereo unspecified)	nt	nt	nt	nt	nt	42%
CCCOc1ccc(C(=O)N2CCN(c3nc4sc5c(c4c(=O)n3C)CCCC5)CC2)cc1	nt	nt	nt	nt	nt	-7%
COC(=O)C1=C(C)NC(C)=C(C(=O)OC(C)C)C1c1cccc2nonc12 (stereo unspecified)	?	?	-12	-16%	5%	?
OC(CNCC1(N2CCCCC2)CCCCC1)COc1ccc(Cl)cc1Cl (stereo unspecified)	15µM*	?	-91*	18µM*	?	-7%
CC(CNC(=O)Cn1ccc2cc(S(=O)(=O)N3CCCCC3)ccc21)c1ccccc1 (stereo unspecified)	21µM*	?	nt	nt	nt	?
Cc1ccc(O)c(C(=O)c2cc(C(=O)NCCc3ccccc3)c(=O)n(CCc3ccccc3)c2)c1	16µM*	?	-3	1%	8%	23%
CS(=O)(=O)c1ccc2nc(NC(=O)c3cccc([N+](=O)[O-])c3)sc2c1	18µM*	-14%	-2	2%	-1%	0%
Cc1ccc(-c2nc(CS(=O)(=O)CC(=O)NCCCN3CCOCC3)c(C)o2)cc1	3%	0%	-19	-1%	3%	11%
Cc1ccc2cc(C#N)c(N3CCCN(C(=S)NCCCN(C)C)CC3)nc2c1	15µM*	16µM*	?	21µM*	21µM*	?
O=C(N/N=C/c1c[nH]c2ccccc12)c1[nH]c2ccc(Br)cc2c1-c1ccccc1	3.7µM*	5.8µM*	151	6.5µM*	7.3µM*	-2%
CCOc1ccccc1C(=O)Nc1cccc(-c2nc3ccccc3s2)c1	5.2µM*	6.5µM*	nt	nt	nt	?
Cn1ncc(C#N)c1/N=C/N(Cc1ccccc1)Cc1ccccc1	?	15µM*	31	-25%	-19%	17%
CC(C)C[C@H]1CNC(=O)C(=O)N1CC1CCN(CCC(C)c2ccccc2)CC1 (stereo partly specified)	-1%	-3%	-15	14%	4%	?
Cc1ccc(O)c(C(=O)c2cc(C#N)c3nc4ccccc4n3c2)c1	9.2µM*	?	-16	8%	26%	?
Cc1ccsc1CN1CCc2nnc([C@@H]3C[C@@H](O)CN3C)n2CC1	nt	nt	nt	nt	nt	3%
COc1ccc(NC(=O)Cn2nc(SC)c(S(=O)(=O)c3ccc(C)cc3)c2N)cc1OC	-22%	-7%	nt	nt	nt	?
CSc1ccccc1C(=O)Nc1cccc(C)c1C	nt	nt	nt	nt	nt	0%
COc1ccc(S(=O)(=O)Nc2cccc3c2O[C@H](CN(C)S(=O)(=O)c2cccs2)[C@@H](C)CN([C@H](C)CO)C3=O)cc1	-11%	?	-11	0%	-3%	-23%
SMILES	DT40 TDP1 no CPT	TDP1 cell CPT	IL1B secr inh	HT1080 IDH1KD tx	HT1080-NT tox	ALOX12 inh
CC(O)CNCCCOc1cccc(Oc2ccccc2)c1 (stereo unspecified)	16µM*	16µM*	-56*	?	-1%	?
CCc1ccc(OCc2n[nH]c(=S)n2Cc2ccccc2)cc1	?	?	17	-11%	-18%	?
CC(=O)C1=C(C)N(Cc2ccccc2)C(=O)N[C@@H]1c1cccc(C(F)(F)F)c1	?	?	1	0%	-21%	-13%
Clc1ccccc1-c1noc(-c2nc(-c3ccncc3)no2)n1	nt	nt	nt	nt	nt	14%
O=C(Nc1ccc(N2CCCC2)c(Cl)c1)c1ccccc1F	?	-27%	-50*	-5%	-6%	-1%
CCOC(=O)C(=NO)C1=CSC2=NNC(C)(C)N12	21µM*	?	-1	-17%	-8%	5%
CC1c2ccccc2SC(CCCN(C)C)c2ccccc21 (stereo unspecified)	?	16µM*	-52*	?	?	-5%
CCN(CC)S(=O)(=O)c1ccc(N2CCN(S(=O)(=O)c3ccc4c(c3)OCCO4)CC2)nc1	?	21µM*	-11	-22%	-11%	287%
CSc1nc(=O)[nH]c2nc[nH]c12	-2%	-2%	nt	nt	nt	nt
CCC1c2nccn2CCCN1C(=O)c1ccc2ncccc2c1 (stereo unspecified)	nt	nt	nt	nt	nt	58%
Cc1oc(C(C)(C)C)cc1C(=O)N1CCN(C(c2ccccc2)c2ccccc2)CC1	?	?	-68*	?	?	144%
CCOC(=O)CN1CCN(C(=O)CCc2cc3ccc(C)cc3[nH]c2=O)CC1	nt	nt	nt	nt	nt	-16%
COc1ccc(NC(=S)Nc2cc(-c3ccccc3)[nH]n2)cc1Cl	?	22µM*	?	?	13µM*	?
Cc1cccc(NC(=O)CSc2nc3nc(C)cc(C)n3n2)c1	-16%	5%	-11	-2%	9%	-12%
COC(=O)C1=C(C(=O)OC)[C@]2([C@@H]3CCCCN[C@@H](Cc4ccccc4)C(=O)N3Cc3ccccc3)C=C[C@H]1O2	13µM*	15µM*	0	4%	10%	-23%
CCNC(=O)N1CCOC(CN(CC2CC2)C(=O)c2cccc(F)c2)C1 (stereo unspecified)	nt	nt	nt	nt	nt	49%
